From PubChem BioAssay AID1159580 (chemical genetic matrix, 2015)
Hit rate of the full screen: of about 5,500 compounds, about 2,000 (36%) were called active. Roughly 18% stayed inconclusive and do not appear here. Cut-off read from the data, not from the text of the source: active = normalized growth mostly below about 0.91 (no sharp cut-off); inconclusive = no clear call, values can overlap the other calls; inactive = mostly above about 0.92. Some of the results follow.

Assay: chemical genetic growth profiling, strain panel (AID 1159580);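 note: tested at 20 µM; growth read once vehicle control cultures reached saturation at 30 °C; 1 = growth at the plate median or of vehicle wells; lower values mean less growth of the strain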
Settings: S. cerevisiae deletion strains, growth OD

Measured: normalized growth

CC1CCN=C(N)S1 (centres undefined)
inactive: locus YAL013W, strain DEP1, active compounds read low 0.997 | locus YAL040C, strain CLN3, active compounds read low 0.98 | locus YER002W, strain NOP16, active compounds read low 1 | locus YNL153C, strain GIM3, active compounds read low 0.947 | locus YNL175C, strain NOP13, active compounds read low 0.991 | locus YNL197C, strain WHI3, active compounds read low 0.99 | locus YNL224C, strain SQS1, active compounds read low 1.02 | locus YOR083W, strain WHI5 (second series), active compounds read low 0.962 | locus YPL241C, strain CIN2, active compounds read low 0.978
